Assay results: the supplement of paper PMC10042075
Structures can show the parent of a compound that is named as a salt. ± gives the standard deviation of the averaged measurements.

What follows are compounds tested on LASCPC-01 (assay: cell viability relative to DMSO control (fraction); higher = less growth inhibition (more viable cells)). Conditions: 2 µM; 72 h.
How it was run: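 Serotonin-pathway compounds from a 7315-compound library were each tested at 2 μM for 72 hours in triplicate on LASCPC-01 human prostate cancer cells in 384-well plates. Viability was measured by CellTiter-Glo luminescence relative to solvent-control signal.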
`CCCCCNC(=N)N/N=C/c1c[nH]c2ccc(OC)cc12` [Tegaserod maleate] gave a cell viability of 0.531.
In the case of `O=C(O[C@@H]1C[C@@H]2C[C@H]3C[C@H](C1)N2CC3=O)c1c[nH]c2ccccc12` [Dolasetron], the cell viability is reported as 1.15.
`Cc1nccn1CC1CCc2c(c3ccccc3n2C)C1=O` (centres undefined) [Ondansetron HCl] gave a cell viability of 1.03.
`COc1cc(/C=C/C(=O)O)ccc1O` [Sodium ferulic] was tested, and the cell viability was 0.909.
`CCC(=O)c1c(O)cc(O)cc1O` [Flopropione] showed a cell viability of 0.95.
Work on `O=C(c1ccc(F)cc1)C1CCN(CCn2c(=O)[nH]c3ccccc3c2=O)CC1` [Ketanserin tartrate] yielded a cell viability of 0.737.
Compound `O=C(CCCCCN1CCN(c2ccccc2-c2ccccc2)CC1)NC1CCCc2ccccc21` (centres undefined) [LP 12 hydrochloride hydrate] has a cell viability of 0.972.
`Cc1ccc(Sc2ccccc2N2CCNCC2)c(C)c1` [Vortioxetine] showed a cell viability of 0.666.
`COc1ccc(NC(=O)c2ccc(-c3ccc(-c4noc(C)n4)cc3C)cc2)cc1N1CCN(C)CC1` was tested, and the cell viability was 0.512.
`CN1C2CCCC1CC(NC(=O)c1nn(C)c3ccccc13)C2` (centres undefined) [Granisetron hydrochloride] gave a cell viability of 0.955.
In the case of `CNCCC(Oc1ccc(C(F)(F)F)cc1)c1ccccc1` (centres undefined) [Fluoxetine], the cell viability is reported as 0.892 ± 0.41.
For `CNCC[C@@H](Oc1ccccc1C)c1ccccc1` [Atomoxetine HCl], the cell viability was 1.02.
Compound `CN(C)CCc1c[nH]c2ccc(CS(=O)(=O)N3CCCC3)cc12` [Almotriptan Malate] has a cell viability of 0.818.
`CN1CCN(c2cc3c(nn2)Oc2ccccc2N3C)CC1` [Azaphen] was tested, and the cell viability was 0.951.
In the case of `O=c1ccc2ccc(OCCCCN3CCN(c4cccc5sccc45)CC3)cc2[nH]1` [Brexpiprazole], the cell viability is reported as 1.01.
`N[C@@H](Cc1c[nH]c2ccc(O)cc12)C(=O)O` [5-Hydroxy-L-tryptophan] gave a cell viability of 1.04.
`COc1ccccc1N1CCN(CCN(C(=O)c2ccc(F)cc2)c2ccccn2)CC1` [p-MPPF dihydrochloride] showed a cell viability of 0.362.
`Fc1ccc([C@@H]2CCNC[C@H]2COc2ccc3c(c2)OCO3)cc1` [Paroxetine hydrochloride hemihydrate (MW = 374.83)] gave a cell viability of 1.09.
Work on `Cc1nccn1CC1CCc2c(c3ccccc3n2C)C1=O` (centres undefined) [Ondansetron hydrochloride] yielded a cell viability of 1.12.
Work on `O=c1[nH]c2ccccc2n1CCN1CCN(c2cccc(C(F)(F)F)c2)CC1` [Flibanserin] yielded a cell viability of 1.02.
In the case of `Fc1ccc2c(CCNCc3cccc(OCC(F)(F)C(F)F)c3)c[nH]c2c1` [idalopirdine], the cell viability is reported as 0.923.
For `CN(C)CCCN1c2ccccc2CCc2ccc(Cl)cc21` [Clomipramine HCl], the cell viability was 0.826.
`CNS(=O)(=O)CCc1ccc2[nH]cc(C3CCN(C)CC3)c2c1` [Naratriptan hydrochloride] gave a cell viability of 1.02.
In the case of `CCN(CC)CCOC(=O)c1cc(Cl)c(N)cc1OC` [SDZ-205,557 hydrochloride], the cell viability is reported as 1.06.
`C=CCc1ccccc1OCC(O)CNC(C)C` (centres undefined) [Alprenolol] showed a cell viability of 1.03.
In the case of `Nc1ccc2c(C(F)(F)F)cc(=O)oc2c1` [7-Amino-4-(trifluoromethyl)coumarin], the cell viability is reported as 0.894.
Work on `CSc1ccc2c(c1)C(N1CCN(C)CC1)Cc1ccccc1S2` (centres undefined) [Methiothepin mesylate] yielded a cell viability of 1.03.
In the case of `CC1(C)C(=O)N(CCN2CCC(C(=O)c3ccc(F)cc3)CC2)c2ccccc21` [LY-310,762 hydrochloride], the cell viability is reported as 0.89.
Compound `COc1ccc(NC(=O)Nc2ccc(F)cc2F)cc1-c1c(Br)cnn1C` [Nelotanserin] has a cell viability of 1.09.
